From PubChem BioAssay (NCATS)
Inconclusive results are not listed. Entries that show only a call come without a potency. Unmarked numbers belong to inactive results. The source made the active and inactive calls. The call rests on the fitted dose curve; in most records, active means well fitted inhibition curve with a large enough effect; inconclusive means small, poorly fitted or top-dose-only effect; inactive means flat fitted curve, though single readings scatter.

biological target: Glutathione peroxidase 1 (Homo sapiens) (UniProt P07203); test: Primary qHTS Assay for Inhibitors of Recombinant Selenoprotein Glutathione Peroxidase 1 (GPX1) (AID 1845191); settings: recombinant GPX1, GR-coupled NADPH fluorescence, 15 min; series mostly up to 48.8 µM; activity, negative = inhibition: at the top concentration; further: nearly all actives have a fitted effect of over 65% in size
Sequence (P07203 whole entry, looked up): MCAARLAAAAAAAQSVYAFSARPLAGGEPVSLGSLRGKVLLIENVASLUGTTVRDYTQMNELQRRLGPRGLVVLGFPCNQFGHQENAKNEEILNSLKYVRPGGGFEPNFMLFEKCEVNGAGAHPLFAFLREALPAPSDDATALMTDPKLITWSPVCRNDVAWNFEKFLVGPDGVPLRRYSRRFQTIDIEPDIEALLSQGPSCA
Description: Assay Provider: Elias S.J. Arner MD PhD.
Department of Medical Biochemistry and Biophysics
Karolinska Institutet, Solna, Stockholm, Sweden
Selenoprotein glutathione peroxidases (GPX), like the ubiquitously expressed GPX1 and the ferroptosis modulator GPX4, enact their antioxidant activities by reducing hydroperoxides using glutathione. […] GPX1 and GPX4 inhibitors have thus shown promise as anti-cancer agents. Existing inhibitors are often promiscuous, or modulate GPX activity only indirectly, so novel direct inhibitors identified through screening against GPX1 and GPX4 could be valuable. Here, we developed optimized glutathione reductase (GR)-coupled GPX assays for the biochemical high-throughput screen (HTS) of almost 12,000 compounds with known mechanisms of action. Initial hits were triaged using a GR counter-screen, assessed for isoform specificity using a separate GPX2 assay, and were assessed for general selenocysteine-targeting activity using a thioredoxin reductase (TXNRD1) assay. With this suite of assays, we identified novel GPX1/GPX2- and GPX4-specific inhibitors and can here present a validated pipeline for future discovery research for selenoprotein-targeting agents.
SEQUENCE No. (e.g., 1, 2, 3, etc.); […] (e.g., Cells, Incubation, Reagent, etc.); VALUE; DESCRIPTION.
1; Reagent 1; 3 uL; GPx1 enzyme or no enzyme control in 1536-well, black, solid Greiner assay plate.
2; Compound; 25 nL; Kalypsis pin tool (Wako USA) equipped with a 1536-well pin head.
3; Incubation; 30 min; room temperature.
4; Reagent 2; 1 uL; 10 nM GPX1, 1 mM GSH, 0.5 mM CHP, 0.5 mM NADPH, 100 nM GR, 0.01% BSA substrate
5; Detection; Fluorescence; ViewLux microplate reader, excitation 340 nm and emission 450 nm.
6; Incubation; 15 min; room temperature.
7; Detection; Fluorescence; ViewLux microplate reader, excitation 340 nm and emission 450 nm.
NOTES (numbers refer to Sequence numbers above)
1. 3 uL of 16.66 nM GPX1 and 0.016% BSA in assay buffer (50 mM Tris-HCl, 2 mM EDTA (pH 7.5), 150 mM NaCl) was added to columns 3-48 of 1536-well assay plates using a BioRAPTR Flying Reagent Dispenser (Let's Go Robotics (LGR), Carlsbad, CA). A no-enzyme control (0.01% BSA in TES assay buffer) was added to columns 1-2.
2. 25 nL of test compounds and DMSO controls were added to each well with a pin tool (Kalypsys).
3. The assay plates were incubated for 30 minutes at room temperature.
4. 1 uL of master mix (500 nM glutathione reductase (GR), 5 mM reduced glutathione (GSH), 2.5 mM NADPH in assay buffer) was added. 1 uL of cumene hydroperoxide (CHP) ([2.5 mM] in 50% EtOH) was then added within 5 minutes to initiate the reaction. Final concentrations were: 10 nM GPX1, 1 mM GSH, 0.5 mM CHP, 0.5 mM NADPH, 100 nM GR, 0.01% BSA.
5. Initial fluorescence readout (t=0) at 340/450 nm was measured using a ViewLux multimodal detector (PerkinElmer, Waltham, MA).
7. Endpoint fluorescence readout (t=15) at 340/450 nm was measured 15 min after room temperature incubation.
Potency means the concentration at half of the fitted maximal effect.

| SMILES | activity, negative = inhibition [%] | outcome | Potency |
| --- | --- | --- | --- |
| O=c1oc2c(C3OCCCO3)c(O)ccc2c2c1CNCC2 | -8.74 | – | – |
| CS(=O)(=O)c1ccc([C@@H](CC2CCCC2)C(=O)Nc2nccs2)cc1 | -5.8 | – | – |
| CC(C)(O)c1coc(S(=O)(=O)NC(=O)Nc2c3c(cc4c2CCC4)CCC3)c1 | 1.84 | – | – |
| Cc1nc(NC(=O)N2CCC[C@H]2C(N)=O)sc1-c1csc(C(C)(C)C)n1 | – | inactive | – |
| Cc1ccc(NC(=O)[C@H]2CCCN(C(=O)c3c(C)cccc3F)[C@H]2c2ccc(NC3CCCC3)cc2)cc1C(F)(F)F | 4.94 | – | – |
| CN(C)C/C=C/C(=O)Nc1ccc(C(=O)N2CCC[C@@H](Nc3ncc(Cl)c(-c4c[nH]c5ccccc45)n3)C2)cc1 | – | inactive | – |
| C[C@H]1[C@H](C)CC[C@]2(C(=O)O)CC[C@]3(C)C(=CC[C@@H]4[C@@]5(C)CC[C@H](O)C(C)(C)[C@@H]5CC[C@]43C)[C@H]12 | -2.29 | – | – |
| Cc1[nH]nc2ncc(C(=O)N3CCC[C@H]3c3ccc(Cl)cc3)cc12 | – | inactive | – |
| O=C(O)/C(S)=C/c1ccc(I)cc1 | – | inactive | – |
| O=C(NO)c1ccc(C2=Nc3ccccc3Oc3ccccc32)cc1 | -1.67 | – | – |
| CC(C)(C)n1nc(Cc2cccc3ccccc23)c2c(N)ncnc21 | -19.3 | – | – |
| O=C1S/C(=C\c2ccc(OCc3cccc(B(O)O)c3)cc2)C(=O)N1Cc1ccc(F)cc1 | – | inactive | – |
| C[C@H]1O[C@H](O[C@H]2[C@H](O)[C@@H](O)[C@@H](O[C@H]3[C@H](O)[C@@H](O)C(O)O[C@@H]3CO)O[C@@H]2CO)[C@H](O)[C@@H](O)[C@@H]1N[C@H]1C=C(CO)[C@@H](O)[C@H](O)[C@H]1O (stereo not given in full) | – | inactive | – |
| O=C1CCc2cc(S(=O)(=O)Nc3cccc(Cl)c3)ccc2N1 | -16.4 | – | – |
| CN(C)c1cc(NC(=O)CNC(C)(C)C)c(O)c2c1C[C@H]1C[C@H]3[C@H](N(C)C)C(=O)C(C(N)=O)=C(O)[C@]3(O)C(=O)C1=C2O | – | inactive | – |
| Cc1cc(C)c2c(c1)[C@@H](N(Cc1cc(C(F)(F)F)cc(C(F)(F)F)c1)c1nnn(C)n1)CCCN2CC1CCC(C(=O)O)CC1 (stereo not given in full) | -0.488 | – | – |
| COc1ccc(-c2oc3c(CC=C(C)C)c(OC4O[C@H](CO)[C@@H](O)[C@H](O)[C@H]4O)cc(O)c3c(=O)c2OC2O[C@@H](C)[C@H](O)[C@@H](O)[C@H]2O)cc1 (stereo not given in full) | – | inactive | – |
| CC[C@@]1(O)C(=O)OCc2c1cc1n(c2=O)Cc2c-1nc1cc(F)c(C)c3c1c2[C@@H](N)CC3 | – | – | 14.5 µM (active) |
| CC(C)(c1ccc(OCC(O)CO)cc1)c1ccc(OCC(O)CCl)cc1 (stereo not given) | -11.7 | – | – |
| Cc1ccc(-c2ccc(C)cn2)nc1 | – | inactive | – |

| SMILES | activity, negative = inhibition [%] | outcome | Potency |
| --- | --- | --- | --- |
| CC(C)n1c(/C=C/[C@H](O)C[C@H](O)CC(=O)O)c(-c2ccc(F)cc2)c2ccccc21 | – | – | inactive |
| CONC(=O)Nc1ccc(-c2sc3c(c2CN(C)C)c(=O)n(-c2ccc(OC)nn2)c(=O)n3Cc2c(F)cccc2F)cc1 | – | inactive | – |
| O=C(C[C@@H]1C/C=C\CCC(=O)O[C@H](c2ccccc2)CNC1=O)NCc1ccc(Cl)cc1 | – | inactive | – |
| N=C1CCCN1Cc1[nH]c(=O)[nH]c(=O)c1Cl | – | – | inactive |
| C=CC(=O)Nc1cccc(Oc2nc(Nc3ccc(N4CCN(C)CC4)c(F)c3)nc3[nH]ccc23)c1 | – | inactive | – |
| CC(C)OC(=O)[C@H](C)N[P@](=O)(OC[C@H]1O[C@@H](n2ccc(=O)[nH]c2=O)[C@](C)(F)[C@@H]1O)Oc1ccccc1 | – | inactive | – |
| C=C[C@@](C)(O)CC[C@@H]1[C@@]2(C)CCCC(C)(C)[C@@H]2CC[C@@]1(C)O | – | – | inactive |
| O=C(Nc1cnccc1Cl)N1CCN(Cc2ccc3c(c2)OC(F)(F)O3)CC1 | – | inactive | – |
| CO[C@@H]1[C@@H](O)[C@H](O)[C@@H](n2c3c(Cl)cccc3c3c4c(c5c6cccc(Cl)c6[nH]c5c32)C(=O)NC4=O)O[C@H]1CO | 1.47 | – | – |
| NS(=O)(=O)Oc1ccc2c3c(c(=O)oc2c1)CCCCC3 | – | – | 4.09 µM (active) |
| O=C(NO)c1cnc(NC2(c3cccc(F)c3)CCCCC2)nc1 | -0.656 | – | – |
| O=C1NC(=O)[C@@H](c2cn3c4c(cccc24)CCC3)[C@@H]1c1c[nH]c2ccccc12 | 2.18 | – | – |
| O=S(=O)(Nc1ccc(-c2cccnc2)c2cccnc12)c1cccc(C(F)(F)F)c1 | – | inactive | – |
| CC1(C)CCC2(CC1)N[C@@H](C(=O)N[C@@H]1CC[C@@H](C(N)=O)OC1)[C@H](c1ccnc(Cl)c1F)[C@]21C(=O)Nc2cc(Cl)ccc21 | – | inactive [at 27.7 µM] | – |
| Cn1nccc1Nc1nccc(-c2cc3c(s2)C(C)(C)N(CCN2CCOCC2)C3=O)n1 | – | inactive | – |
| CC(=O)NCC(=O)N1[C@@H]2CC[C@H]1c1ccc(Nc3ncc(C(F)(F)F)c(NC4CCC4)n3)cc12 | – | inactive | – |
| N#C/C(=C1/Nc2ccccc2S1)c1ccnc(OCc2ccc(CN3CCOCC3)cc2)n1 | -15.8 | – | – |
| O=C1OC(COc2ccccc2[N+](=O)[O-])CC1Cc1ccccc1 (stereo not given) | – | inactive | – |
| CN(C)CCNC(=O)COc1c2cccc1Cc1cccc(c1OCC(=O)NCCN(C)C)Cc1cccc(c1OCC(=O)NCCN(C)C)Cc1cccc(c1OCC(=O)NCCN(C)C)C2 | – | inactive [at 9.52 µM] | – |
| Cc1ccc(S(=O)(=O)Nc2cc(C(F)(F)F)ccc2C(=O)Nc2nc(-c3ccccc3)cs2)cc1 | – | inactive | – |
